According to PubChem BioAssay (Tox21):
Results filed as inconclusive are left out. Active and inactive are the calls of the source. Calls follow the shape of the dose curve; as a rule, active = well fitted curve in the direction sought with a large enough effect in the repeat runs; inconclusive = weak or mixed curves; inactive = no such curve, though single readings can be large; an effect the other way counts as inactive or inconclusive.

Key:
[1] = qHTS RealTime-Glo MT Cell Viability Assay in HEK293 cells - 16 hour (AID 1224872); also: top concentration of the series differs between compounds; nearly all actives have a fitted effect of over 50% in size
Summary of the method: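 Cells + reagent dispensed (600 cells/well, HEK293) → 5 h at 37 C/5% CO2 → 23 nL compound in DMSO pinned → 40 h at 37 C → luminescence read at 0, 8, 16, 24, 32, 40 h.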

[2] = qHTS RealTime-Glo MT Cell Viability Assay in HepG2 cells - 8 hour (AID 1224873); also: nearly all actives have a fitted effect of over 55% in size
Summary of the method: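 Real-time viability: cells seeded at 600 per well together with NanoLuc and cell-permeant prosubstrate, compounds added after 5 h incubation. Luminescence tracked at 0, 8, 16, 24, 32 and 40 h of exposure.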

[3] = qHTS RealTime-Glo MT Cell Viability Assay in HEK293 cells - 40 hour (AID 1224874); conditions: RealTime-Glo luminescence; max response: active compounds read low; also: nearly all actives have a fitted effect of over 50% in size
Summary of the method: (§1)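 HEK293 cells mixed with RealTime-Glo reagents (NanoLuc plus cell-permeant prosubstrate) at 600 cells/well, preincubated 5 h at 37 C/5% CO2, then given 23 nL compound in DMSO. Nonlytic luminescence from viable cells was read at 0, 8, 16, 24, 32 and 40 h.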

[4] = A CellTox Green Cytotoxicity Assay to monitor cytotoxicity in HEK293 cells - 24 hour (AID 1224875); also: series mostly up to about 77 µM; nearly all actives have a fitted effect of over 45% in size
Summary of the method: (§2)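 HEK293 cells premixed with CellTox Green dye were seeded at 600 cells/well and left 5 h at 37 C/5% CO2 before pin transfer of 23 nL compound in DMSO. Fluorescence from dye bound to dead-cell DNA was read during 40 h treatment.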

[5] = A CellTox Green Cytotoxicity Assay to monitor cytotoxicity in HepG2 cells - 16 hour (AID 1224876); also: nearly all actives have a fitted effect of over 45% in size
Summary of the method: (§3)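 HepG2 cells were seeded together with the CellTox Green dye at 600 cells/well, left 5 h at 37 C/5% CO2, then given compounds in DMSO. Fluorescence from dye bound to dead-cell DNA was read repeatedly over 40 h of treatment at 37 C.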

[6] = qHTS RealTime-Glo MT Cell Viability Assay in HepG2 cells - 32 hour (AID 1224877); also: nearly all actives have a fitted effect of over 55% in size
Summary of the method: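 Real-time, nonlytic viability: 600 HepG2 cells/well mixed with NanoLuc enzyme plus prosubstrate; 5 h settle, compound (DMSO) added by pintool; luminescence monitored over 40 h at 37 C.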

[7] = A CellTox Green Cytotoxicity Assay to monitor cytotoxicity in HepG2 cells - 24 hour (AID 1224878); also: nearly all actives have a fitted effect of over 45% in size
Summary of the method: as §3

[8] = A CellTox Green Cytotoxicity Assay to monitor cytotoxicity in HepG2 cells - 40 hour (AID 1224879); also: nearly all actives have a fitted effect of over 40% in size
Summary of the method: as §3

[9] = qHTS RealTime-Glo MT Cell Viability Assay in HEK293 cells - 0 hour (AID 1224880); also: top concentration of the series differs between compounds; nearly all actives have a fitted effect of over 45% in size
Summary of the method: as §1

[10] = A CellTox Green Cytotoxicity Assay to monitor cytotoxicity in HEK293 cells - 32 hour (AID 1224881); also: nearly all actives have a fitted effect of over 40% in size
Summary of the method: as §2
% is scaled to controls: 0 for no effect and ±100 for the full control effect.

CCCC[N+](C)(CCCC)CCCC
inactive: Potency [1] | outcome [2] | max response [3] -1.08% | outcome [4] | outcome [5] | Potency [6] | outcome [7] | Potency [8] | Potency [9] | outcome [10]

CO[Si](C)(OC)c1ccccc1
inactive: Potency [1] | outcome [2] | max response [3] -2.44% | outcome [4] | outcome [5] | Potency [6] | outcome [7] | Potency [8] | Potency [9] | outcome [10]

[Ca+2]
inactive: Potency [1] | outcome [2] | max response [3] 5.91% | outcome [4] | outcome [5] | Potency [6] | outcome [7] | Potency [8] | Potency [9] | outcome [10]

CC(C)(N)C#N
inactive: Potency [1] | outcome [2] | max response [3] -0.492% | outcome [4] | outcome [5] | Potency [6] | outcome [7] | Potency [8] | Potency [9] | outcome [10]

FB(F)F
inactive: Potency [1] | outcome [2] | max response [3] -1.41% | outcome [4] | outcome [5] | Potency [6] | outcome [7] | Potency [8] | Potency [9] | outcome [10]

C=C(C)C(=O)OCC1CCCO1 (stereo not given)
inactive: Potency [1] | outcome [2] | max response [3] 7.57% | outcome [4] | outcome [5] | Potency [6] | outcome [7] | Potency [8] | Potency [9] | outcome [10]

CCCCc1ccc2c(n1)[C@@H](c1ccc(OC)cc1C[C@H](C)C(=O)O)[C@H](C(=O)O)[C@H]2c1ccc2c(c1)OCO2
inactive: Potency [1] | outcome [2] | max response [3] 0.185% | outcome [4] | outcome [5] | Potency [6] | outcome [7] | Potency [8] | Potency [9] | outcome [10]

CCCCCCCCCCOc1cc2c(=O)c(C(=O)OCC)c[nH]c2cc1OCC
inactive: activity change, negative = cytotoxicity [1] -0.329% [at 6.97 µM] | viability change, negative = cytotoxic [2] 8.14% [at 6.97 µM] | max response [3] 4.14% | activity change [4] 2.15% [at 6.97 µM] | cytotoxicity increase [5] 1.94% [at 6.97 µM] | activity change, negative = cytotoxic [6] 0.806% [at 6.97 µM] | cytotoxicity [7] 2.18% [at 6.97 µM] | cytotoxicity increase [8] -5.64% [at 6.97 µM] | activity change, negative = cytotoxicity [9] -0.96% [at 6.97 µM] | cytotoxicity increase [10] 0.664% [at 6.97 µM]

C[C@@H]1C[C@H]2[C@@H]3C[C@H](F)C4=CC(=O)C(Cl)=C[C@]4(C)[C@@]3(F)[C@@H](O)C[C@]2(C)[C@@]1(O)C(=O)CO
inactive: Potency [1] | outcome [2] | max response [3] -27.2% | outcome [4] | outcome [5] | Potency [6] | outcome [7] | Potency [8] | Potency [9] | outcome [10]

COc1cc(C)nc(-n2nc(C)cc2OC)n1
inactive: Potency [1] | outcome [2] | max response [3] -0.0998% | outcome [4] | outcome [5] | Potency [6] | outcome [7] | Potency [8] | Potency [9] | outcome [10]

CCCCCCCCCCCCCCCCCCO
inactive: Potency [1] | outcome [2] | max response [3] -1.19% | outcome [4] | outcome [5] | Potency [6] | outcome [7] | Potency [8] | Potency [9] | outcome [10]

CN(C)C(=O)Oc1cccc([N+](C)(C)C)c1
inactive: Potency [1] | outcome [2] | max response [3] 6.55% | outcome [4] | outcome [5] | Potency [6] | outcome [7] | Potency [8] | Potency [9] | outcome [10]

Cc1onc(-c2c(Cl)cccc2Cl)c1C(=O)Cl
inactive: Potency [1] | outcome [2] | max response [3] 2.75% | outcome [4] | outcome [5] | Potency [6] | outcome [7] | Potency [8] | Potency [9] | outcome [10]

CCOC(=O)CCC(=O)OCC
inactive: Potency [1] | outcome [2] | max response [3] 3.67% | outcome [4] | outcome [5] | Potency [6] | outcome [7] | Potency [8] | Potency [9] | outcome [10]

CN1[C@@H]2CC[C@H]1CC(OC(=O)C(O)c1ccccc1)C2 (stereo not given in full)
inactive: Potency [1] | outcome [2] | max response [3] 3.93% | outcome [4] | outcome [5] | Potency [6] | outcome [7] | Potency [8] | Potency [9] | outcome [10]

Cc1ccc(C(=O)c2ccccc2)cc1
inactive: Potency [1] | outcome [2] | max response [3] -1.28% | outcome [4] | outcome [5] | Potency [6] | outcome [7] | Potency [8] | Potency [9] | outcome [10]

CC1CCC(CO)CC1 (stereo not given)
inactive: Potency [1] | outcome [2] | max response [3] 9.47% | outcome [4] | outcome [5] | Potency [6] | outcome [7] | Potency [8] | Potency [9] | outcome [10]

CC(C)C(=O)OC(=O)C(C)C
inactive: Potency [1] | outcome [2] | max response [3] 3.07% | outcome [4] | outcome [5] | Potency [6] | outcome [7] | Potency [8] | Potency [9] | outcome [10]

CCOC(=O)COc1cc(-n2ncc(C(F)(F)F)c(C)c2=O)c(F)cc1Cl
inactive: Potency [1] | outcome [2] | max response [3] -4.34% | outcome [4] | outcome [5] | Potency [6] | outcome [7] | Potency [8] | Potency [9] | outcome [10]

CN(C)[C@@H]1C(=O)C(C(=O)NCN2CCCC2)=C(O)[C@@]2(O)C(=O)C3=C(O)c4c(O)cccc4[C@@](C)(O)C3C[C@@H]12 (stereo not given in full)
inactive: Potency [1] | outcome [2] | max response [3] 7.86% | outcome [4] | outcome [5] | Potency [6] | outcome [7] | Potency [8] | Potency [9] | outcome [10]

C=C(C)C(=O)OCC(O)CO (stereo not given)
inactive: Potency [1] | outcome [2] | max response [3] 2.31% | outcome [4] | outcome [5] | Potency [6] | outcome [7] | Potency [8] | Potency [9] | outcome [10]
